# In PubChem BioAssay:
# Values joined by “and” are separate entries in the source; they are usually repeats but may differ in a detail not shown here. Equal values may be shown once. Inconclusive results are not listed. Active and inactive are the calls of the source.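 How the source made its calls, unless noted: active means normalized viability below 100% at a tested concentration; inactive means the rest.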
# Tests used:
# [1] = viability loss in pontine glioma line – cell-based, SU-DIPG-XXV, MIPE5.0, CellTiter-Glo, qHTS, dose response (AID 1347065; cut-off not given, nearly all actives have AC50 up to about 26 µM;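 further: cells exposed to compound for 48 hours before ATP readout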); settings: CellTiter-Glo ATP luminescence
# [2] = SU-DIPG-VI glioma cell viability, MIPE4.0 library, CellTiter-Glo luminescence, qHTS (AID 1347066; cut-off not given, nearly all actives have AC50 up to about 30 µM;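 further: cells exposed to compound for 48 hours before readout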); settings: CellTiter-Glo ATP luminescence
# [3] = JHH-DIPG-1 glioma cell viability, MIPE5.0 library, CellTiter-Glo luminescence, qHTS (AID 1347067; cut-off not given, nearly all actives have AC50 up to about 26 µM;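 further: cells exposed to compound for 48 hours before readout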); settings: JHH-DIPG-1 glioma viability, CellTiter-Glo ATP luminescence
# [4] = SU-DIPG-XXV glioma cell viability, MIPE5.0 library, qHTS (AID 1347068; cut-off not given, nearly all actives have IC50 up to about 30 µM)
# [5] = modifiers of HSF1 nuclear foci, imaging, Selleck Cancer Library (AID 1347162; in the data active means plate-normalised HSF1 focus index below about 0.46); settings: human cells, at 10 µM; SSMD: measured here: HSF1 foci SSMD mean; cell count: measured here: cell number; plate-normalised HSF1 focus index: stronger effect = lower value
# [6] = survival rescue of mitochondrial mutant cells in low glucose, primary screen, MELAS cybrids, Rieske KO mouse fibroblasts, CellTiter-Glo (AID 1508586;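 active means mean z-score across replicates of 1.96 or higher in either the MELAS or the Rieske mutant cell line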;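 further: z relative to plate mean and SD of compound and empty wells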)
# [7] = ovarian cancer cell viability with rucaparib, profiling panel, oncology-focused library, rucaparib conditional (AID 1508598); settings: patient-derived ovarian cancer cells, CellTiter-Glo viability, 144 h, stronger effect = lower value
# [8] = biological target: NAD(+) hydrolase SARM1 (Homo sapiens) (UniProt Q6SZW1); experiment: SARM1 TIR NADase inhibitors, cell lysate, NAD-Glo luminescence (AID 1508614;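 active means compound whose remaining NAD level is above about 45 nM, limit read from the data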); settings: SAM-TIR HEK293T lysate NADase, at 1 µM, stronger effect = higher value
# [9] = viability rescue of complex I mutant cybrids, primary screen, cell-based, galactose medium, ATP luminescence (AID 1645843;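 active means z-score of at least 1.8 in each of two replicates, scored against plate mean and spread of sample wells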;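 further: positive z means more ATP and so rescue of galactose-driven cybrid death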); settings: complex I mutant cybrid cells, 72 h, stronger effect = higher value
# [10] = LFS_MB_P medulloblastoma growth inhibition, cell-based, chromothripsis tumors, cisplatin or BGB combos (AID 1671449; in the data active means inhibition above about 80%;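 further: cells exposed for 96 hours; 0% = vehicle DMSO and 100% = killing by high DMSO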); settings: LFS_MB_P medulloblastoma cells
# [11] = HDN33 neuroblastoma growth inhibition, cell-based, chromothripsis tumors, cisplatin or BGB combos (AID 1671450; in the data active means inhibition above about 80%;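 further: cells exposed to compound for four days; 0% = vehicle DMSO and 100% = cell killing by high DMSO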); settings: HDN33 neuroblastoma cells, stronger effect = higher value
# [12] = ICB984 medulloblastoma cell growth inhibition, synergistic combos for chromothripsis tumors, cisplatin or BGB combos (AID 1671451; call rule not given here;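 further: cells exposed for 96 hours before readout; 0% = vehicle DMSO and 100% = killing by high DMSO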); settings: ICB984 medulloblastoma cells, drug combinations, stronger effect = higher value
# [13] = LFS_MB_1R medulloblastoma cell growth inhibition, synergistic combos for chromothripsis tumors, cisplatin or BGB combos (AID 1671452; in the data active means inhibition above about 80%;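 further: cells exposed for 96 hours before readout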); settings: LFS_MB_1R medulloblastoma cells, stronger effect = higher value
# [14] = HTB85 osteosarcoma cell growth inhibition, synergistic combos for chromothripsis tumors, BGB or cisplatin IC20 combos (AID 1671453; in the data active means inhibition above about 80%;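 further: cells exposed for 96 hours before readout; 0% = vehicle DMSO and 100% = high DMSO killing control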); settings: HTB85 osteosarcoma cells, drug combinations, stronger effect = higher value
# [15] = CRL2098 osteosarcoma cell growth inhibition, synergistic combos for chromothripsis tumors, BGB or cisplatin IC20 combos (AID 1671454; in the data active means inhibition above about 80%;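 further: cells exposed for 96 h before readout; 0% = vehicle DMSO and 100% = killing by high DMSO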); settings: CRL2098 osteosarcoma cells, drug combinations, stronger effect = higher value
# [16] = HD-MB03 medulloblastoma cell growth inhibition, synergistic combos for chromothripsis tumors, BGB or cisplatin IC20 combos (AID 1671455; in the data active means inhibition above about 83%;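 further: 0% = vehicle DMSO and 100% = high DMSO as cytotoxic control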); settings: HD-MB03 medulloblastoma cells, stronger effect = higher value
# [17] = measured here: combination with BGB IC40, at 0.05 µM
# Chain of NAD(+) hydrolase SARM1 (Homo sapiens) (Q6SZW1 whole entry, looked up): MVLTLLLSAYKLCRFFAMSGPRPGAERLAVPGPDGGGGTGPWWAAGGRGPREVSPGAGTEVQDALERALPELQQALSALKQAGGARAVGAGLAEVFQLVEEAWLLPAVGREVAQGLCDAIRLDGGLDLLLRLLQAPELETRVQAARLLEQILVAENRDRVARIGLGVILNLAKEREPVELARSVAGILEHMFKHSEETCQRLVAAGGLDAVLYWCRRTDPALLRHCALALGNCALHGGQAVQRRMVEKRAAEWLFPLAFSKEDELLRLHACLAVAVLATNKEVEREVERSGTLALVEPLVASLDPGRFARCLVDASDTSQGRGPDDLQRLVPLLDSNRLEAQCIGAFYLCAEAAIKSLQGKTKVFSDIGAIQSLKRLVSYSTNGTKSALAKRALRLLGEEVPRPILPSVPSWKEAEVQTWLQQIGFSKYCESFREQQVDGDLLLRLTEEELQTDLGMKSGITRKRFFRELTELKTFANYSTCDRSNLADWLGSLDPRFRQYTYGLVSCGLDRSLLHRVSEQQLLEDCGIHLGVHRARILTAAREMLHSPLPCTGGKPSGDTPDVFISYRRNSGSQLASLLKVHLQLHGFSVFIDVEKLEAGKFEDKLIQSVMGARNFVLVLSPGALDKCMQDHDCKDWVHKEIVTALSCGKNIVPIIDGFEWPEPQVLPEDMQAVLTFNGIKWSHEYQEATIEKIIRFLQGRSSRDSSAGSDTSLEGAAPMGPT
structure (smiles),measurement,setting,value
Cn1nnc2c(C(N)=O)ncn2c1=O,outcome,[1],inactive
same,outcome,[2],inactive
same,outcome,[3],inactive
same,outcome,[4],inactive
same,SSMD,[5],1.56
same,cell count,[5],7070
same,plate-normalised HSF1 focus index,[5],1.09 (inactive)
same,z-score,"[6]; MELAS cybrid survival, CellTiter-Glo 48 h, stronger effect = higher value",-0.452 (inactive) and 0.68 (inactive) and -0.709 (inactive)
same,z-score,"[6]; Rieske KO mouse fibroblast survival, CellTiter-Glo 72 h",0.371 and -0.0371 and -0.913
same,viability,"[7]; at 0.000305 µM, OCI-C5x cells, with rucaparib 10 µM, 100% = cells with rucaparib alone",103% (inactive)
same,viability,"[7]; at 0.000305 µM, OCI-C5x cells, without rucaparib",108% (inactive)
same,viability,"[7]; at 0.000305 µM, OCI-P5x cells, with rucaparib 20 µM, 100% = cells with rucaparib alone",91% (active)
same,viability,"[7]; at 0.000305 µM, OCI-P5x cells, without rucaparib",88.3% (active)
same,viability,"[7]; at 0.00122 µM, OCI-C5x cells, with rucaparib 10 µM, 100% = cells with rucaparib alone",103% (inactive)
same,viability,"[7]; at 0.00122 µM, OCI-C5x cells, without rucaparib",109% (inactive)
same,viability,"[7]; at 0.00122 µM, OCI-P5x cells, with rucaparib 20 µM, 100% = cells with rucaparib alone",108% (inactive)
same,viability,"[7]; at 0.00122 µM, OCI-P5x cells, without rucaparib",98.5% (active)
same,viability,"[7]; at 0.00488 µM, OCI-C5x cells, with rucaparib 10 µM, 100% = cells with rucaparib alone",113% (inactive)
same,viability,"[7]; at 0.00488 µM, OCI-C5x cells, without rucaparib",110% (inactive)
same,viability,"[7]; at 0.00488 µM, OCI-P5x cells, with rucaparib 20 µM, 100% = cells with rucaparib alone",110% (inactive)
same,viability,"[7]; at 0.00488 µM, OCI-P5x cells, without rucaparib",101% (inactive)
same,viability,"[7]; at 0.0195 µM, OCI-C5x cells, with rucaparib 10 µM, 100% = cells with rucaparib alone",118% (inactive)
same,viability,"[7]; at 0.0195 µM, OCI-C5x cells, without rucaparib",108% (inactive)
same,viability,"[7]; at 0.0195 µM, OCI-P5x cells, with rucaparib 20 µM, 100% = cells with rucaparib alone",106% (inactive)
same,viability,"[7]; at 0.0195 µM, OCI-P5x cells, without rucaparib",106% (inactive)
same,viability,"[7]; at 0.0781 µM, OCI-C5x cells, with rucaparib 10 µM, 100% = cells with rucaparib alone",102% (inactive)
same,viability,"[7]; at 0.0781 µM, OCI-C5x cells, without rucaparib",101% (inactive)
same,viability,"[7]; at 0.0781 µM, OCI-P5x cells, with rucaparib 20 µM, 100% = cells with rucaparib alone",112% (inactive)
same,viability,"[7]; at 0.0781 µM, OCI-P5x cells, without rucaparib",104% (inactive)
same,viability,"[7]; at 0.313 µM, OCI-C5x cells, with rucaparib 10 µM, 100% = cells with rucaparib alone",101% (inactive)
same,viability,"[7]; at 0.313 µM, OCI-C5x cells, without rucaparib",104% (inactive)
same,viability,"[7]; at 0.313 µM, OCI-P5x cells, with rucaparib 20 µM, 100% = cells with rucaparib alone",111% (inactive)
same,viability,"[7]; at 0.313 µM, OCI-P5x cells, without rucaparib",109% (inactive)
same,viability,"[7]; at 1.25 µM, OCI-C5x cells, with rucaparib 10 µM, 100% = cells with rucaparib alone",108% (inactive)
same,viability,"[7]; at 1.25 µM, OCI-C5x cells, without rucaparib",90.4% (active)
same,viability,"[7]; at 1.25 µM, OCI-P5x cells, with rucaparib 20 µM, 100% = cells with rucaparib alone",106% (inactive)
same,viability,"[7]; at 1.25 µM, OCI-P5x cells, without rucaparib",110% (inactive)
same,viability,"[7]; at 5 µM, OCI-C5x cells, with rucaparib 10 µM, 100% = cells with rucaparib alone",96.4% (active)
same,viability,"[7]; at 5 µM, OCI-C5x cells, without rucaparib",92.7% (active)
same,viability,"[7]; at 5 µM, OCI-P5x cells, with rucaparib 20 µM, 100% = cells with rucaparib alone",95.5% (active)
same,viability,"[7]; at 5 µM, OCI-P5x cells, without rucaparib",114% (inactive)
same,remaining NAD,[8],10 nM (inactive)
same,z-score,[9],-0.305 (inactive) and -0.09 (inactive) and 0.155 (inactive)
same,inhibition,"[10]; at 0.5 µM, stronger effect = higher value",-17.4% (inactive) and 18.8% (inactive)
same,inhibition,"[10]; measured here: combination with BGB IC20, at 0.005 µM",-10.2% and -21.6%
same,inhibition,"[10]; measured here: combination with BGB IC40, at 0.005 µM",14.1% and -10.5%
same,inhibition,[10]; [17],2.17% and -11.4%
same,inhibition,"[10]; measured here: combination with cisplatin, at 0.5 µM, stronger effect = higher value",-29.5% and 9.38%
same,inhibition,"[10]; measured here: combination with cisplatin, at 5 µM, stronger effect = higher value",-24.1% and -22.5%
same,inhibition,"[11]; BGB combo, at 5 µM",22.2% and -9.06%
same,inhibition,[11]; at 0.5 µM,13.3% (inactive) and -1.85% (inactive)
same,inhibition,"[11]; cisplatin combo, at 5 µM",6.08% and -19.1%
same,inhibition,"[11]; measured here: with BGB IC20 combination, at 0.5 µM",17.6% and 6.04%
same,inhibition,"[11]; measured here: with cisplatin IC20 combination, at 0.5 µM",10.1% and -5.64%
same,inhibition,"[11]; single agent, at 5 µM",14.8% and -8.19%
same,inhibition,"[12]; BGB IC20 combo, at 0.005 µM",-9.22% and 1.55%
same,inhibition,"[12]; BGB IC40 combo, at 0.005 µM",-2.52% and -17.2%
same,inhibition,"[12]; BGB IC40 combo, at 0.05 µM",-13.6% and -3.32%
same,inhibition,[12]; at 0.5 µM,-14.5% (inactive) and -3.73% (inactive)
same,inhibition,"[12]; cisplatin combo, at 0.05 µM",-17.6% and -3.32%
same,inhibition,"[12]; cisplatin combo, at 0.5 µM",-0.899% and 2.38%
same,inhibition,"[12]; cisplatin combo, at 5 µM",-10.6% and -15.5%
same,inhibition,"[12]; measured here: 5 uM single agent, at 5 µM",10.8% and -28.4%
same,inhibition,[13]; at 0.5 µM,-13.9% (inactive) and 3.35% (inactive)
same,inhibition,[13]; [17],-9.42% and 8.49%
same,inhibition,"[13]; measured here: combination with cisplatin, at 0.5 µM",-8.99% and 3.26%
same,inhibition,"[13]; measured here: combination with cisplatin, at 5 µM",-56.8% and -3.5%
same,inhibition,[14]; at 0.5 µM,6.66% (inactive) and -23.3% (inactive)
same,inhibition,"[14]; measured here: with BGB IC20, at 0.5 µM",9.09% and -44.6%
same,inhibition,"[14]; measured here: with BGB IC20, at 5 µM",6.52% and -4.64%
same,inhibition,"[14]; measured here: with cisplatin IC20, at 0.5 µM",-3.99% and -22.6%
same,inhibition,"[14]; measured here: with cisplatin IC20, at 5 µM",-15.9% and 29.4%
same,inhibition,"[14]; single agent, at 5 µM",7.64% and -1.96%
same,inhibition,[15]; at 0.5 µM,-9.21% (inactive) and -17.1% (inactive)
same,inhibition,"[15]; measured here: combination with BGB at IC20, at 0.5 µM",-17.8% and -2.5%
same,inhibition,"[15]; measured here: combination with cisplatin at IC20, at 0.5 µM",7.75% and -28.9%
same,inhibition,[16]; at 0.5 µM,-0.81% (inactive) and -5.74% (inactive)
same,inhibition,"[16]; measured here: combo with BGB at IC20, at 0.5 µM",-12.4% and -6.59%
same,inhibition,"[16]; measured here: combo with cisplatin at IC20, at 0.5 µM",4.26% and -10.3%
